Data reported in PubChem BioAssay (NCI).
About 79,000 compounds went through this panel and 15% of them were active in at least one assay; those are over-represented in the sample as a whole. The source made the active and inactive calls. Cut-off read from the data, not from the text of the source: active = growth inhibition above about 70%; inactive = the rest.

How the values were obtained:
[1] = NCI Yeast Anticancer Drug Screen. Data for the rad50 strain (AID 155);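 note: 0% = growth of vehicle-only cultures of the same strain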; conditions: S. cerevisiae rad50 strain growth inhibition; at 50.0 µM; stronger effect = higher value
Procedure, shortened: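 Compounds were tested on a yeast strain with an engineered DNA damage repair alteration; the reported value is growth inhibition normalised to vehicle treatment.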

[2] = NCI Yeast Anticancer Drug Screen. Data for the mec2-1 strain (AID 157); conditions: S. cerevisiae mec2-1 strain, at 50.0 µM, stronger effect = higher value
Procedure, shortened: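 Readout is yeast growth inhibition, normalised to vehicle-treated controls, in the mec2-1 strain exposed to compound.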

[3] = NCI Yeast Anticancer Drug Screen. Data for the sgs1 mgt1 strain (AID 161);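 note: 0% = growth of cultures given vehicle only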; conditions: S. cerevisiae sgs1 mgt1 strain, at 50.0 µM, stronger effect = higher value
Procedure, shortened: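 Yeast cells carrying a defined DNA-repair defect were exposed to test compounds. Growth inhibition was measured relative to vehicle-treated controls.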

[4] = NCI Yeast Anticancer Drug Screen. Data for the bub3 strain (AID 167); conditions: S. cerevisiae bub3 mutant strain, at 50.0 µM, stronger effect = higher value
Procedure, shortened: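 Growth of a checkpoint-deficient yeast mutant is measured after compound exposure. Values represent inhibition relative to vehicle.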

[5] = NCI Yeast Anticancer Drug Screen. Data for the mlh1 rad18 strain (AID 175); conditions: S. cerevisiae mlh1 rad18 strain growth inhibition; at 50.0 µM; stronger effect = higher value
Procedure, shortened: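 Test agents were incubated with a yeast strain of defined genotype (DNA damage repair defect). Inhibition of growth was derived by comparison with vehicle-exposed cultures.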

[6] = NCI Yeast Anticancer Drug Screen. Data for the cln2 rad14 strain (AID 165);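 note: 0% = growth equal to vehicle treated cultures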; conditions: S. cerevisiae cln2 rad14 strain, at 50.0 µM, stronger effect = higher value
Procedure, shortened: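 Relative to vehicle controls, growth inhibition of compound-treated cln2 rad14 yeast was recorded.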

Measured: growth inhibition

NC(=O)Cc1[nH]ccc1C(=O)O
inactive: [1] 9.4% | [2] -9.75% | [3] -0.05% | [4] -4.15% | [5] 12.1%

COc1ccc(C2=NC(C)(C)CO2)cc1C
inactive: [1] -23.1% | [2] -4.15% | [3] 3.6% | [4] 21.1% | [5] 20.5%

O=C(c1cccc(C(=O)N(c2ccccc2)c2ccccc2)n1)N(c1ccccc1)c1ccccc1
inactive: [1] -47.5% | [2] -11.2% | [3] -32.1% | [4] -11.8% | [5] -1.8%

Cc1cnc2[nH]c(-c3ccccc3)cc(=O)c2c1
inactive: [1] -6.7% | [2] -12.6% | [3] -0.9% | [4] -8.25% | [5] -48.5%

CN1C(c2ccncc2)=NCC12CCCCC2
inactive: [1] 17.2% | [2] 7.35% | [3] 3.6% | [4] 13.2% | [5] -1.5%

CCC(c1ccc(OC)cc1)c1cc2c(cc1OCC(=O)O)OCO2 (stereo not given)
inactive: [1] 36.6% | [2] 55.2% | [3] 57.1% | [4] 44.5% | [5] 65.5%

CCC(C)CCC(=O)OCC(=O)c1ccc(-c2ccccc2)cc1 (stereo not given)
inactive: [1] 13.7% | [2] -18.9% | [3] 14.8% | [4] 7% | [5] 5.75%

Clc1ccc2c(c1)-c1c3c(nn1-c1ccccc1)-c1ccccc1SC3O2 (stereo not given)
inactive: [1] 23.3% | [2] 10.6% | [3] 17.9% | [4] -1.5% | [5] -13.6%

O=C1NC(=O)c2ccc(S)c3cccc1c23
inactive: [1] 0.5% | [2] 0% | [3] -2.35% | [4] 3.35% | [5] -8.05%

COc1ccc(C2=NN(C(C)=O)C(c3cc(OC)c(OC)cc3N)S2)cc1OC (stereo not given) (tested in a mixture with another compound)
inactive: [1] 16.2% | [2] 17.1% | [3] 32.1% | [4] 12.9% | [5] 30.1%

CCOc1ccccc1NC(=O)C(=O)C(/C(=N/N)C(=O)OC)c1nc2ccc([N+](=O)[O-])cc2[nH]c1=O (stereo not given)
inactive: [1] 16.9% | [2] -10% | [3] 5.7% | [4] -1.35% | [5] 9.25%

OCC(O)C(O)C(OC1OC(CO)C(O)C(O)C1O)C(O)CO (stereo not given)
inactive: [1] -1.05% | [2] 37.8% | [3] 26.9% | [4] 13.8% | [5] -3.2%

O=C(O)c1c(Cl)c(Cl)c(Cl)c(Cl)c1C(=O)Nc1cccc(C(F)(F)F)c1
inactive: [1] -9.55% | [2] 10.2% | [3] -8.8% | [4] -1.7% | [5] -14.7%

C=C1C2CCC3(CCC4C5(C)CCCC4(CN(CCO)C5)C3C2)C1O (stereo not given)
inactive: [1] -13.6% | [2] -39.9% | [3] -4.45% | [6] 12.8% | [5] -1.15%

CC(=O)OC(C(=O)O)C(OC(C)=O)C(OC(C)=O)C(=O)O (stereo not given)
inactive: [1] 21.5% | [2] 19.2% | [3] 13.8% | [4] 5.7% | [5] 8.4%

CCOC(=O)CC/C(=N/Nc1ccc(Cl)cc1[N+](=O)[O-])C(=O)OCC
inactive: [1] 11.7% | [2] -39.9% | [3] -31.9% | [4] -24.6% | [5] -0.4%

NNC(=O)CNc1cccc(Br)c1
inactive: [1] -16.1% | [2] -24.6% | [3] -6.1% | [4] -32.4% | [5] -11.4%

O=C(O)COc1ccccc1-c1ccccc1
inactive: [1] -34.4% | [2] -13.7% | [3] -10.6% | [4] 1.55% | [5] -8.6%

O=c1c2cc(-c3ccccc3)sc2nc2n1N=C(c1ccccc1)CS2
inactive: [1] -1.35% | [2] -2.7% | [3] -12.9% | [4] -2.85% | [5] -18.6%

Cc1ccc(-n2cc(-c3ccc(Cl)cc3)c3c2N=CN2NC(c4cccs4)=NC32)cc1 (stereo not given)
inactive: [1] -32.8% | [2] -5.8% | [3] -18.9% | [4] -16.7% | [5] -17.3%

CCN(CC)C1CS(=O)(=O)OC2=C1CSCC2 (stereo not given)
inactive: [1] -2.4% | [2] 19.1% | [3] 11.3% | [4] 4.35% | [5] -31.5%

COc1ccc(C(=O)Nc2c(N)ncnc2N)cc1
active: [2] 73.7%
inactive: [1] 16.8% | [3] 35.1% | [4] 16.5% | [5] 15.1%
